Laboratory results reported in publication PMC12820563, “FoxP3 forms a head-to-head dimer in vivo and stabilizes its multimerization on adjacent microsatellites”.
In all, about 16,000 sequences were measured (“rpm ratio (pull-down/input)”: median about 0.94, highest 2% from about 1.7 on). This excerpt belongs to a sample that is enriched for the highest values.

Molecular target: T1, MBP-FoxP1dN (Mus musculus, UniProt P58462 326-579)
T1 sequence: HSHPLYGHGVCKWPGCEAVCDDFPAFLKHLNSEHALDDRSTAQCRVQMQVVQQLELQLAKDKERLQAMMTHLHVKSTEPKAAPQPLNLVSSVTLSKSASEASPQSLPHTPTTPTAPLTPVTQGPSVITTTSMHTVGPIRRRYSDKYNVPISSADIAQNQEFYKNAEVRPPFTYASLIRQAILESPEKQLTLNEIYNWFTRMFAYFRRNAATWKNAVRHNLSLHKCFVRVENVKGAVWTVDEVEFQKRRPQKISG
Experiment: PD-seq (MBP pull-down with sequencing); 20 mM Tris-HCl pH 7.5, 100 mM NaCl, 1.5 mM MgCl2, 0.4 uM protein, 0.1 uM dsDNA library, 30 min, room temperature, amylose pull-down; high values mean tight binding
Conditions: protein: recombinant; tags: His6-MBP; chain copies: 2; dsDNA, one strand shown
In short: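 Amylose resin was used to capture complexes formed during 30 min at room temperature in Tris pH 7.5 buffer with NaCl and MgCl2 between 0.4 µM His6-MBP-tagged mouse FoxP3 or FoxP1 fragment lacking the N-terminus, expressed in E. coli, and 0.1 µM Klenow-filled double-stranded degenerate DNA library. After three washes, the DNA was released with proteinase K, barcoded by PCR and sequenced on Illumina. Binding is pooled-replicate reads-per-million enrichment, pull-down over input.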

Sequence	binding signal
GATGATTGTTCTCCCAGCTGATGAATTTTTTACGTCGAGTAAACAAATTTTCCTAATCTTTCTGTTCAAGCGCCATCTAC	0.984 RPM ratio (pull-down/input)
GATGATTGTTCTCCCAGCTGATGAATTCATCAGCTCGAGTAAACAAATTTTCCTAATCTTTCTGTTCAAGCGCCATCTAC	0.818 RPM ratio (pull-down/input)
GATGATTGTTCTCCCAGCTGATGAATTTGTAATATCGAGTAAACAAATTTTCCTAATCTTTCTGTTCAAGCGCCATCTAC	1.36 RPM ratio (pull-down/input)
GATGATTGTTCTCCCAGCTGATGAATTAGTGTTATCGAGTAAACAAATTTTCCTAATCTTTCTGTTCAAGCGCCATCTAC	1.8 RPM ratio (pull-down/input)
GATGATTGTTCTCCCAGCTGATGAATTTGCTGGGTCGAGTAAACAAATTTTCCTAATCTTTCTGTTCAAGCGCCATCTAC	0.859 RPM ratio (pull-down/input)
GATGATTGTTCTCCCAGCTGATGAATTGCAAACATCGAGTAAACAAATTTTCCTAATCTTTCTGTTCAAGCGCCATCTAC	2.29 RPM ratio (pull-down/input)
GATGATTGTTCTCCCAGCTGATGAATTCAAGCCCTCGAGTAAACAAATTTTCCTAATCTTTCTGTTCAAGCGCCATCTAC	0.749 RPM ratio (pull-down/input)
GATGATTGTTCTCCCAGCTGATGAATTCAAACAATCGAGTAAACAAATTTTCCTAATCTTTCTGTTCAAGCGCCATCTAC	1.81 RPM ratio (pull-down/input)
GATGATTGTTCTCCCAGCTGATGAATTGTATATCTCGAGTAAACAAATTTTCCTAATCTTTCTGTTCAAGCGCCATCTAC	1.36 RPM ratio (pull-down/input)
GATGATTGTTCTCCCAGCTGATGAATTTACTGTTTCGAGTAAACAAATTTTCCTAATCTTTCTGTTCAAGCGCCATCTAC	1.35 RPM ratio (pull-down/input)
GATGATTGTTCTCCCAGCTGATGAATTATGTTGTTCGAGTAAACAAATTTTCCTAATCTTTCTGTTCAAGCGCCATCTAC	2.67 RPM ratio (pull-down/input)
GATGATTGTTCTCCCAGCTGATGAATTATTACGTTCGAGTAAACAAATTTTCCTAATCTTTCTGTTCAAGCGCCATCTAC	1.21 RPM ratio (pull-down/input)
GATGATTGTTCTCCCAGCTGATGAATTGCTTTTTTCGAGTAAACAAATTTTCCTAATCTTTCTGTTCAAGCGCCATCTAC	1.45 RPM ratio (pull-down/input)
GATGATTGTTCTCCCAGCTGATGAATTGTTCTATTCGAGTAAACAAATTTTCCTAATCTTTCTGTTCAAGCGCCATCTAC	1.34 RPM ratio (pull-down/input)
GATGATTGTTCTCCCAGCTGATGAATTGAGTCAATCGAGTAAACAAATTTTCCTAATCTTTCTGTTCAAGCGCCATCTAC	1.01 RPM ratio (pull-down/input)
GATGATTGTTCTCCCAGCTGATGAATTATCTTTATCGAGTAAACAAATTTTCCTAATCTTTCTGTTCAAGCGCCATCTAC	1.09 RPM ratio (pull-down/input)
GATGATTGTTCTCCCAGCTGATGAATTAGCCGTATCGAGTAAACAAATTTTCCTAATCTTTCTGTTCAAGCGCCATCTAC	0.934 RPM ratio (pull-down/input)

Sequence	binding signal
GATGATTGTTCTCCCAGCTGATGAATTACTCCAATCGAGTAAACAAATTTTCCTAATCTTTCTGTTCAAGCGCCATCTAC	1.1 RPM ratio (pull-down/input)
GATGATTGTTCTCCCAGCTGATGAATTAAACTCTTCGAGTAAACAAATTTTCCTAATCTTTCTGTTCAAGCGCCATCTAC	0.825 RPM ratio (pull-down/input)
GATGATTGTTCTCCCAGCTGATGAATTGTAAATATCGAGTAAACAAATTTTCCTAATCTTTCTGTTCAAGCGCCATCTAC	2.72 RPM ratio (pull-down/input)
GATGATTGTTCTCCCAGCTGATGAATTCAGTCTATCGAGTAAACAAATTTTCCTAATCTTTCTGTTCAAGCGCCATCTAC	0.905 RPM ratio (pull-down/input)
GATGATTGTTCTCCCAGCTGATGAATTTGTTGTATCGAGTAAACAAATTTTCCTAATCTTTCTGTTCAAGCGCCATCTAC	2.21 RPM ratio (pull-down/input)
GATGATTGTTCTCCCAGCTGATGAATTAAAACATTCGAGTAAACAAATTTTCCTAATCTTTCTGTTCAAGCGCCATCTAC	1.4 RPM ratio (pull-down/input)
GATGATTGTTCTCCCAGCTGATGAATTTGCTTACTCGAGTAAACAAATTTTCCTAATCTTTCTGTTCAAGCGCCATCTAC	1.69 RPM ratio (pull-down/input)
GATGATTGTTCTCCCAGCTGATGAATTTCAAATATCGAGTAAACAAATTTTCCTAATCTTTCTGTTCAAGCGCCATCTAC	0.914 RPM ratio (pull-down/input)
GATGATTGTTCTCCCAGCTGATGAATTGTATACGTCGAGTAAACAAATTTTCCTAATCTTTCTGTTCAAGCGCCATCTAC	1.82 RPM ratio (pull-down/input)
GATGATTGTTCTCCCAGCTGATGAATTACTATATTCGAGTAAACAAATTTTCCTAATCTTTCTGTTCAAGCGCCATCTAC	1.23 RPM ratio (pull-down/input)
GATGATTGTTCTCCCAGCTGATGAATTTTTTTGGTCGAGTAAACAAATTTTCCTAATCTTTCTGTTCAAGCGCCATCTAC	0.952 RPM ratio (pull-down/input)
GATGATTGTTCTCCCAGCTGATGAATTATAGTAGTCGAGTAAACAAATTTTCCTAATCTTTCTGTTCAAGCGCCATCTAC	0.985 RPM ratio (pull-down/input)
GATGATTGTTCTCCCAGCTGATGAATTTTTGGTATCGAGTAAACAAATTTTCCTAATCTTTCTGTTCAAGCGCCATCTAC	1.09 RPM ratio (pull-down/input)
GATGATTGTTCTCCCAGCTGATGAATTTTTGGTTTCGAGTAAACAAATTTTCCTAATCTTTCTGTTCAAGCGCCATCTAC	0.984 RPM ratio (pull-down/input)
GATGATTGTTCTCCCAGCTGATGAATTACCCGGTTCGAGTAAACAAATTTTCCTAATCTTTCTGTTCAAGCGCCATCTAC	0.848 RPM ratio (pull-down/input)
GATGATTGTTCTCCCAGCTGATGAATTTGATGTTTCGAGTAAACAAATTTTCCTAATCTTTCTGTTCAAGCGCCATCTAC	1.16 RPM ratio (pull-down/input)
